# Where a name gives a salt, the structure may show the parent alone.
# System: replication-induced senescent mouse newborn dermal fibroblasts (NBF)
# Test: relative cell viability of senescent cells (fraction); higher = less killing of senescent cells
# Settings: 1 µM; 3 days
# Experimental: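 Replication-induced senescent newborn mouse skin fibroblasts (NBFs) in 24-well plates were treated with a Selleck FDA-approved drug library at 1 µM for 3 days.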
row,SMILES,relative cell viability
1,CN(Cc1cnc2nc(N)nc(N)c2n1)c1ccc(C(=O)N[C@@H](CCC(=O)O)C(=O)O)cc1 [Methotrexate],0.692
2,"Cc1cc(Nc2cc(N3CCN(C)CC3)nc(Sc3ccc(NC(=O)C4CC4)cc3)n2)n[nH]1 [Tozasertib (VX-680, MK-0457)]",0.364
3,CCCc1nn(C)c2c(=O)[nH]c(-c3cc(S(=O)(=O)N4CCN(C)CC4)ccc3OCC)nc12 [Sildenafil Citrate],0.891
4,COc1ccc2[nH]cc(CCNC(C)=O)c2c1 [Melatonin],1.05
5,O=C(c1cc(Cc2n[nH]c(=O)c3ccccc23)ccc1F)N1CCN(C(=O)C2CC2)CC1,1.09
6,COc1cc2ncnc(Nc3ccc(F)c(Cl)c3)c2cc1OCCCN1CCOCC1 [Gefitinib (ZD1839)],1.01

# — the supplement of paper PMC7184167
